Assay results reported in the OligoGym collection.

What follows are sequences tested against POP5 (assay: pooled miR-30 sensor sort-seq; sequence = guide strand). Details: shRNA.
Note: reference of the scale not given here.

Sequence	sensor-assay potency score (higher = more potent)
TTCTTGTCACAGACTTCTGGAT	-0.854
AAGATCAACAGCTGTCTCCTGT	0.552
TTCTGCATCGAAGTAGCACTAT	-0.187
TATTAAATCTACTCTTAGCCAA	-0.331
TGAATTAGGAACTTCTGACATG	-0.611
TACTGAATTAGGAACTTCTGAC	-0.267
ATTAAATCTACTCTTAGCCAAG	-1.64
TTGTTCTGTTCAACAAGTGGGC	-0.188
TTCATCAGTGCAGTTCTGCAAC	-0.521
TAACTGAGTACTCCATTTCAAG	-1.58
TACAGAGTTCACAACCTGCAAC	-0.95

These sequences were tested against POU2F2 in the same assay as above. Details: shRNA.

Sequence	sensor-assay potency score (higher = more potent)
TAGATTTGGTGTCGGTAGCAGG	-0.991
TTTCGGTGTCTGTGTGCTCTGA	-0.406
TTTGTCTCGATGCTGGTCCTCT	-0.192
TTCGGTGTCTGTGTGCTCTGAT	0.743
ATTTCTTTCGGTGTCTGTGTGC	-0.0405
TTCGCTAGAAAACTCTTCTCTA	0.465
TTGAGTTTGCACATGTTCTTGA	1.05
TTGATCTTTGTACTGGGGCCAG	-0.786
TCTTCTTGCGTCTCCGGCCGGG	-0.79
TTGGTGTCGGTAGCAGGCCTGG	-1.3
TTAGTGTCTGGTCCATTTCTTT	-1.05
TTAGACATTCTTATTTCTGGAG	-0.093

These sequences were tested against PPARD in the same assay as above. Details: shRNA.

Sequence	sensor-assay potency score (higher = more potent)
TTAAAGTTTCGTCAGTCTGTGT	-0.63
TTCTTCTTCTGAATCTTGCAGC	0.0519
TAGCGTTGTGTGACATGCCCAG	0.138
TTGCCGGTGAGGATGCTGCGGG	-0.839
TTCTTCTGAATCTTGCAGCTGC	0.468
TTGACAGCAAATTCAAACTTAG	-0.865
TTCGGTCTTCTTGATCCGCTGC	0.435
TTGATCCGCTGCATCATCTGGG	-0.175
TTGGAGATTGTTCAGACACTGA	-0.713
TCGTACTCCAGCTTCATGCGGA	-0.0495
TAAGAAAGGAGGACAGACGTGG	0.523
TTGAACTTGACAGCAAATTCAA	-0.881

What follows are sequences tested against PPARGC1A in the same assay as above. Details: shRNA.

Sequence	sensor-assay potency score (higher = more potent)
TTGCTGTTGACAAATACTCTTC	-0.955
TTGACAAATACTCTTCGCTTTA	-1.03
TTGTCTAGAGTCTTGGAGCTCC	0.145
TTAGACTTGAAAAATTGCTTGC	0.583
